This is a sample that favours compounds with a hit; in the whole collection about 2.4% have one here.
TMEM16A inh: mouse TMEM16A channel inhibition, primary screen; Q8BHY3; HEK293 TMEM16A/YFP iodide influx fluorescence, ionomycin; normalized B-score (activity score, 25-100; higher = stronger inhibition) at 10 µM; actives 1.2% (n = 310,000); AID 588511;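 active means ratio plate-corrected score three or more library SD toward inhibition, starting fluorescence score within five deviations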;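 further: score derived from kinetic fluorescence span divided by baseline fluorescence per well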
TLR4 MyD88 comp: TLR4-MyD88 interaction inhibition in cells; O00206+Q99836; HeLa CL3-4 TLR4/MyD88 BLA complementation, FRET ratio; inhibition, % at 8.4 µM; actives 0.18% (n = 200,000); in the data active means inhibition above about 25%;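 further: 0% = vehicle and 100% = reference inhibitor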
HTR2A ag: activates the mouse 5-HT2A serotonin receptor; AID 624169; activation, % at 7.6 µM; P35363; CHO-K1 mHTR2A beta-arrestin complementation, luminescence; percent of 30 µM serotonin response; actives 0.66% (n = 360,000);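 active means activation above a run cutoff, the mean activation of all tested compounds plus 3 SD, cut at about 14% in these data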;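 further: 0% = plate median of compound wells and 100% = 30 µM serotonin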
NOD2 RIPK2 PPI: NOD2-RIPK2 protein interaction inhibition; CHO BLA complementation NOD2-RIPK2, CCF4 ratio; inhibition, % at 4.98 µM; actives 0.38% (n = 360,000); AID 624267; in the data active means inhibition above about 21%;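 further: 0% = vehicle only and 100% = reference blocker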
Target sequence (O43353 whole entry, looked up): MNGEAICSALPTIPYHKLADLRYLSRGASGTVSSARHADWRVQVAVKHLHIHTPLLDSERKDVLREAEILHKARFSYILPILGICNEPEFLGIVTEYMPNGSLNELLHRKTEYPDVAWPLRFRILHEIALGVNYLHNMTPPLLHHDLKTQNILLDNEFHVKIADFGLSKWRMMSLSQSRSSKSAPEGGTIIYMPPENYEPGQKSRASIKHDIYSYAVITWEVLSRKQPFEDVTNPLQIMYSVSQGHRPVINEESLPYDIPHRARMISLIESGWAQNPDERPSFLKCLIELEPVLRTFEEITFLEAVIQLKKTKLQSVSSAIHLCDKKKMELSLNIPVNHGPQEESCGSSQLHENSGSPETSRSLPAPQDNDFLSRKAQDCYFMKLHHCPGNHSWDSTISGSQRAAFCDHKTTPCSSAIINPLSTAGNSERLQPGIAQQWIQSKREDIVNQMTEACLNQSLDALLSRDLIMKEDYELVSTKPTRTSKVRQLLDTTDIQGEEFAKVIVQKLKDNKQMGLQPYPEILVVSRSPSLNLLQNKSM
TMEM16A act: activators or potentiators of mouse TMEM16A chloride channel | actives 0.3% (n = 340,000) | Q8BHY3 | HEK293 TMEM16A/YFP-H148Q/I152L, iodide quench fluorescence; hits give low values | AID 623877 | B-score at 10 µM;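 active means fluorescence-ratio B-score plate-corrected deviation score at least 3 library SD below zero, with starting fluorescence score within 5 deviations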;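 further: channel opened by trigger with iodide after compound preincubation; score built on the fluorescence ratio of max minus min over baseline; more negative score means more quench and so TMEM16A activation or potentiation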
TLR9-MyD88 block: TLR9-MyD88 interaction inhibition; actives 0.21% (n = 340,000); CHO BLA complementation TLR9-MyD88, CCF4 FRET ratio; inhibition, % at 4.98 µM; Q9NR96+Q99836;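 active means inhibition above the mean over all tested compounds plus 3 SD, cut at about 21% in these data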;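 further: 0% = DMSO only wells and 100% = clavulanate BLA inhibitor control wells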
TLR9-MyD88 conf: TLR9-MyD88 interaction inhibition, confirmation | shares compounds with TLR9-MyD88 block | CHO TLR9/MyD88 BLA complementation, CCF4 FRET ratio | inhibition, % at 4.98 µM | actives 51% (n = 680);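 active means mean inhibition across three repeats above about 21% taken from the earlier screen, limit read from the data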;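 further: blue over green emission ratio reports constitutive TLR9 MyD88 association via BLA complementation; 0% = DMSO vehicle wells and 100% = clavulanate BLA inhibitor wells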
BLA counter: non-selective beta-lactamase inhibitors in TLR9-MyD88 counter-screen | shares compounds with TLR9-MyD88 block | CHO-BLA cells, CCF4 FRET ratio, BLA reporter | inhibition, % at 4.98 µM | actives 7% (n = 680);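 active means mean inhibition above a 50% cutoff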;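 further: counterscreen of TLR9-MyD88 hits on CMV-driven BLA in CHO-K1 cells; 0% = DMSO alone and 100% = clavulanate blocking BLA; higher means less blue over green ratio so more BLA blockade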
TLR9 CHO cytotox: counter-screen for TLR9-MyD88 inhibitors: cytotoxicity in CHO cells; shares compounds with TLR9-MyD88 block; luminescence; inhibition, % at 4.98 µM; actives 39% (n = 680); in the data active means inhibition above about 11%
* marks the source's active call; other numbers are inactive results; i = inactive; . = no result given.

SMILES	TMEM16A inh	TLR4 MyD88 comp	HTR2A ag	NOD2 RIPK2 PPI	TMEM16A act	TLR9-MyD88 block	TLR9-MyD88 conf	BLA counter	TLR9 CHO cytotox
C/C(=N/NC(=O)CNC(=O)CCc1ccccc1)c1ccc(Cl)cc1	i	.	6.9	1.1	i	-13.3	.	.	.
COC(=O)c1cc(C#N)c(N2CCOCC2)nc1C	i	-4.8	2.5	-7.1	i	22.4*	-4.2	-4.1	0.4
CCC(=O)N1c2ccc(S(=O)(=O)N3CCCCC3)cc2CC1C (configuration not stated)	i	.	-0.6	-5.8	i	-10.8	.	.	.
CC(C)(C)NC(=O)CSc1nnc(-c2ccncc2)n1Cc1ccccc1	i	19.0	-1.4	-5.5	i	-5.7	.	.	.
Cc1ccc(C)c(S(=O)(=O)N2CCN(CC(=O)N3CCc4ccccc4C3)CC2)c1	i	-5.8	-3.3	-10.5	i	36.5*	-1.6	2.5	0.3
Oc1c(C=Nc2cccc3cccnc23)sc2ccccc12	i	7.6	.	.	.	.	.	.	.
COc1ccccc1NS(=O)(=O)c1cccc(NC(=O)C2CC(=O)N(Cc3ccccc3)C2)c1 (configuration not stated)	i	0.5	0.1	-10.4	i	24.2*	-1.7	0.2	1.4
CC(=O)Nc1nc2n(n1)C(c1ccccc1)C=C(c1ccccc1)N2 (configuration not stated)	i	18.0	-1.7	56.2*	i	56.5*	34.0*	40.1	1.4
Cc1ccccc1-c1nc2sc3c(c2c(=O)n1N)CCCC3	i	10.3	3.7	4.6	i	0.9	.	.	.
Cc1ccccc1C(=O)Nc1ccc(S(=O)(=O)NCC2CCCO2)cc1 (configuration not stated)	.	.	-2.6	-1.6	.	6.5	.	.	.
CCS(=O)(=O)Nc1ccc(C(=O)c2ccccc2)cc1	i	6.0	3.2	7.7	i	22.3*	-5.9	-3.5	5.0
CCCn1nnnc1NCc1ccccc1Cl	i	.	-6.6	10.4	i	-5.7	.	.	.
Cn1ccc2c(-c3ccc(F)nc3)cc3c(c21)C1CCC3O1 (configuration not stated)	.	.	0.3	4.8	.	.	.	.	.
CN(C)S(=O)(=O)c1cccc(NC(=O)c2cc([N+](=O)[O-])ccc2N2CCCCC2)c1	.	.	-8.2	7.9	i	21.6*	1.4	2.1	4.4
CCOC(=O)COc1ccc(/C=C/[N+](=O)[O-])c(OCC(=O)OCC)c1	i	11.0	-2.9	1.0	i	21.6*	12.6	-1.6	27.9*
CCN1CCN(Cc2c(O)ccc3c2O/C(=C\c2ccc(C)cc2)C3=O)CC1	i	10.0	-2.1	16.4	i	21.4*	9.7	13.7	1.1
O=C(COC(=O)CNC(=O)c1ccccc1F)NCCNC(=O)COC(=O)CNC(=O)c1ccccc1F	i	.	-6.1	-2.9	i	-1.6	.	.	.
COc1ccc(C(=O)c2sc3nc(-c4ccc(OC)cc4)ccc3c2N)cc1	i	-1.7	5.6	4.0	i	20.8*	44.9*	44.9	-0.5
CCC(=O)N1CCN(CCN=CC2=C(O)CC(c3cccs3)CC2=O)CC1 (configuration not stated)	i	5.7	3.8	-16.4	i	2.6	.	.	.
CCN(C(=O)COC(=O)c1cccc(S(=O)(=O)NCc2ccccc2)c1)c1ccccc1	.	.	-12.7	18.7	i	21.6*	5.0	8.9	2.6
COc1ccc(NC(=S)N2C3CCC2CC(NC(=O)NC24CC5CC(CC(C5)C2)C4)C3)c(OC)c1 (configuration not stated)	i	14.4	-2.8	0.4	i	9.5	.	.	.
CN1CCN(C(=O)CSc2nc(-c3cccs3)cc(-c3cccs3)c2C#N)CC1	i	-10.3	-6.1	17.7	i	23.7*	20.7	18.9	5.2
CSc1ccccc1-c1nnc(-c2ccccc2)o1	i	-7.5	1.7	-2.3	i	4.7	.	.	.
O=C1C(Cl)=C(NCCc2ccccc2)C(=O)c2ccccc21	.	.	-3.0	1.2	i	21.4*	50.4*	5.2	98.3*
O=S(=O)(Nc1cccc2ncccc12)c1cccs1	i	5.0	-12.5	51.7*	i	29.0*	26.2*	11.6	102.7*
SMILES	TMEM16A inh	TLR4 MyD88 comp	HTR2A ag	NOD2 RIPK2 PPI	TMEM16A act	TLR9-MyD88 block	TLR9-MyD88 conf	BLA counter	TLR9 CHO cytotox
Cc1ccc(NC(=O)/C(CN(C)C)=N\O)cc1	i	17.2	3.6	13.2	i	23.8*	5.9	8.2	-0.1
COc1ccc(-c2nc(=S)c3ccc4ccccc4c3[nH]2)cc1	.	-16.1	3.0	-1.6	i	-7.0	.	.	.
O=C(CCNS(=O)(=O)c1ccccc1C(F)(F)F)N1CCN(c2ccccc2O)CC1	i	.	0.6	-7.6	i	-6.0	.	.	.
CCOC(=O)COc1ccc2ccccc2c1/C=C/[N+](=O)[O-]	i	0.5	-0.2	-1.0	i	23.5*	34.4*	-2.5	89.8*
CC(OC(=O)c1ccc(-n2cnnn2)cc1)C(=O)Nc1ccccc1F (configuration not stated)	.	.	3.2	6.1	i	2.5	.	.	.
NC(N)=NS(=O)(=O)c1ccc(NC(=S)Nc2ccc(F)cc2)cc1	i	.	-2.8	-4.2	i	2.4	.	.	.
Cc1cc(NC(=O)c2c([N+](=O)[O-])cnn2C)no1	i	-13.2	3.8	-9.0	i	34.2*	3.0	-6.2	0.1
CC(C)n1cc(CN2CCCC(C(=O)Nc3cccc(-c4cc5ccccc5[nH]4)c3)C2)cn1 (configuration not stated)	i	.	-7.1	4.7	i	23.4*	5.5	-0.6	7.2
O=C1/C(=C\c2cc([N+](=O)[O-])ccc2O)SC(=S)N1Cc1ccc(Cl)cc1	i	.	-8.4	13.1	i	23.5*	14.7	17.8	2.7
CSc1ccc(C(=O)C2CCCN(C(=O)CCc3cnn(C)c3)C2)cc1 (configuration not stated)	i	.	2.4	-15.3	i	6.7	.	.	.
